# Screening results from PubChem.
# IL1B secr inh – qHTS for Inhibitors of Inflammasome Signaling: IL-1-beta AlphaLISA Primary Screen | THP-1 LPS/ATP IL-1B secretion, AlphaLISA, 16 h; active compounds read low | activity change, % at 57.5 µM | actives 4.7% (n = 360,000) | AID 743279, 2014; in the data active = activity change below about -50%; inconclusive = mostly about -30% to -49%
#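 Secreted IL-1B measured by AlphaLISA bead assay after 16 h compound exposure of THP-1 cells; compounds (final up to 57.5 uM) added 1 h before LPS (250 ng/mL) and ATP (1.25 mM) stimulation; lower signal means less secretion.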
# KB-V1 MDR tox – qHTS assay for MDR1-selective chemotherapeutics: Primary screen using the drug-selected MDR subline cells KB-V1; KB-V1 MDR cells viability, CellTiter-Glo, 72 h; actives 3.4% (n = 400,000); Potency, µM (top dose mostly 46.1 µM), actives largely listed as cytotoxic; AID 1347076, 2019; also: potency is read from the fitted curve at half-maximal effect; nearly all actives have a fitted effect of over 60% in size
#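 qHTS viability screen in drug-selected KB-V1 MDR cells: 72 h compound treatment at 37 degrees C, ATP luminescence end point.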
# HT1080 IDH1KD tx – qHTS for induction of synthetic lethality in tumor cells producing 2HG: qHTS for the HT-1080-IDH1KD cell line; HT-1080 IDH1 knockdown viability, ATP luminescence, 48 h; Potency, µM (doses to about 46.1 µM), inactives show top-dose activity, negative = toxicity, usual class: cytotoxic; actives 2% (n = 360,000); AID 686971, 2013;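 also: potency is read from the fitted curve at half-maximal effect; 0% = DMSO wells and -100% = cell-free medium wells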
#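 Assay cells: HT-1080 with IDH1 knockdown, 750 per well, RPMI/5% FBS. Exposure: 48 h at 37 °C following 2 h pre-incubation. Read: CellTiter-Glo luminescence; fitted concentration-response, curve class assigned.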
# KB-3-1 tox – qHTS assay for MDR1-selective chemotherapeutics: Primary screen using the parental adenocarcinoma cell KB-3-1 | KB-3-1 viability, CellTiter-Glo ATP luminescence, 72 h | Potency, µM (highest dose often 46.1 µM), most hits filed as cytotoxic | actives 1.4% (n = 400,000); also: potency is read from the fitted curve at half-maximal effect; nearly all actives have a fitted effect of over 60% in size
#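 Here the drug-naive KB-3-1 line serves as comparator for MDR sub-line selectivity; cells received compound titrations, 72 h at 37 °C, then CellTiter-Glo readout.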
# HT1080NT lethal – qHTS for induction of synthetic lethality in tumor cells producing 2HG: qHTS for the HT-1080-NT fibrosarcoma cell line. actives 1.6% (n = 360,000). AID 686970, 2013. Potency, µM (highest dose often 46.1 µM), for inactives: at the highest dose activity, negative = less viability, actives largely listed as cytotoxic. HT-1080-NT fibrosarcoma viability, CellTiter-Glo ATP luminescence, 48 h;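 also: NT is the 2HG producing partner of a matched IDH1 knockdown line; potency is read from the fitted curve at half-maximal effect; 0% = DMSO-treated cells and -100% = media-only wells without cells; nearly all actives have a fitted effect of over 55% in size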
#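 Compounds were tested in concentration-response format on HT-1080-NT cells for 48 hours at 37 degrees C. Cell viability came from CellTiter-Glo luminescence; curves were classified by r2, response magnitude and activity.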
# * hit, by the source's call; i = inactive; ? = inconclusive; / = no result shown; ! = not confirmed by another sample. Sampled rows, rich in hits. Any-hit rate of the full collection: about 8.8%. Unless noted, calls follow the shape of the dose curve; as a rule, active = well fitted curve in the direction sought with a large enough effect; inconclusive = small, poorly fitted or top-dose-only effect, or another doubt; inactive = no such curve, though single readings can be large; an effect the other way counts as inactive or inconclusive. Unless noted, % is scaled to controls: 0 for no effect and ±100 for the full control effect.
SMILES,IL1B secr inh,KB-V1 MDR tox,HT1080 IDH1KD tx,KB-3-1 tox,HT1080NT lethal
O=c1[nH]c(C2CCN(S(=O)(=O)/C=C/c3ccccc3)CC2)nc2c1nnn2Cc1ccc(F)cc1,-54.5*,i,-26.2%,?,?
CCOc1cccc2sc(N(CCN(C)C)C(=O)c3ccc4ccccc4c3)nc12,-100.9*,i,-6.8%,i,1.6%
O=C(CNC(=O)c1ccccc1)NCC(=O)OCC(=O)c1ccc2ccccc2c1,/,i,/,?,/
CC1CCN(c2nc(CN3CCCCC3)nc3scc(-c4ccccc4)c23)CC1,-73.6*,?,2.1%,?,-1.3%
CN(N)c1nc(-c2ccccc2)cc(-c2ccccc2)n1,-63.9*,?,-5.0%,i,-0.1%
Cc1cc(-c2ccccc2)nc2cc(C(=O)N(Cc3ccccc3)Cc3ccccc3)nn12,-16.4,?,16.4µM*,?,?
O=C(Nc1cccc2ccccc12)c1ccc2sc([C@@H]3O[C@H](CO)[C@H](O)[C@H](O)[C@H]3O)nc2c1,-28.9,i,-9.0%,i,10.2%
CCOC(=O)Cn1cc(/C=C(\C#N)C(=O)N2CCOCC2)c2ccccc21,-95.2*,i,9.1%,i,8.5%
Cc1sc2nc(SCC(=O)OC(C)C)n(C)c(=O)c2c1C,-10.6,14.6µM*,8.2%,i,14.7%
CCN(CC)C(=O)C1=C(C)N(Cc2ccc(F)cc2)C(=O)C(CC(=O)NCCCN(C)C)C1 (stereo not given),0.4,i,1.7%,i,2.6%
N#C/C(=C\c1ccc(F)c(Cl)c1)S(=O)(=O)c1ccccn1,-1.8,i,14.1%,i,19.0%
C[C@@H]1CN([C@@H](C)CO)C(=O)c2cc(Br)cnc2O[C@H]1CN(C)C(=O)Nc1ccc2c(c1)OCO2,8.7,i,4.3%,i,9.4%
Cc1ccccc1NC1=NC(C)(C)N=C(N)N1,-6.0,i,7.0%,i,8.4%
CCOC(=O)c1c(C)n(C)c2cc(-c3ccc(F)cc3)c(O)cc12,14.9,i,18.2%,i,15.6%
CCOC(=O)C1=C(C)N(C)C(=S)NC1c1cc(OC)ccc1OC (stereo not given),-6.3,?,-9.6%,i,0.5%
COC(=O)[C@]12CCCCC=C1N(Cc1ccc(Cl)cc1Cl)C(=O)[C@H](CC(=O)NCCC(C)C)C2,?,i,?,?,?
CCc1nc2ccc(C(=O)Nc3cc(-c4ccccc4)ccc3OC)cn2c1N(C=O)CCC(C)C,-59.8*,i,?,i,-29.8%
Cc1ccc(-n2c(N)c(C(=O)Nc3ccccc3F)sc2=S)cc1C,-54.4*,i,-14.6%,i,-8.2%
Cc1ccc(-c2csc(N3CCC(C(N)=O)CC3)n2)cc1,/,i,/,i,/
CC(C)(C)c1ccccc1NC(=O)c1ccc(-n2cncn2)c([N+](=O)[O-])c1,-6.7,i,13.0%,i,13.1%
CCOC(=O)N=Nc1c2ccccc2c2nc3no[nH]c3nc12,-103.2*,2.91µM*,1.03µM*,1.46µM*,1.16µM*
COC(=O)C[C@@H]1C=C[C@H](NC(=O)c2cnccn2)[C@@H](CO)O1,20.4,i,25.4%,i,14.7%
CC(C)CNC(=O)c1coc(=O)c(Br)c1,-28.7,?,11.2µM*,6.31µM*,?
c1ccc2c(c1)ncn2-c1ncnc2sc3c(c12)CCCC3,18.3,i,-10.6%,i,-23.6%
Cc1ccc(S(=O)(=O)N(C)c2ccc(OC(=O)c3cccs3)cc2)cc1C,4.2,i,0.0%,i,4.9%
SMILES,IL1B secr inh,KB-V1 MDR tox,HT1080 IDH1KD tx,KB-3-1 tox,HT1080NT lethal
COc1ccc2c(c1)c(C(=O)CN1CCN(C(=O)c3ccco3)CC1)c(C)n2C,8.6,23.1µM*,3.7%,i,2.5%
O=C(c1ccc(Cl)c([N+](=O)[O-])c1)N1CCN(Cc2ccc3c(c2)OCO3)CC1,-75.6*,i,-5.0%,i,0.8%
Cc1nnc(SCC(=O)Nc2sc3c(c2C#N)CCCCC3)n1N,29.3,i,-4.3%,i,-3.6%
COc1cccc(-c2cc(C(=O)N3CC4(C)CC3CC(C)(C)C4)no2)c1 (stereo not given),-7.5,14.6µM*,?,i,-4.5%
Cn1c(=NC(=O)c2ccco2)sc2ccccc21,-1.7,16.4µM*,-7.1%,?,-21.4%
COCCCNC(=O)c1c(C)nn(-c2ccc(F)cc2)c1-n1cccc1,/,?,/,i,/
CC(C)N(C(C)C)S(=O)(=O)c1ccc(N2CCc3ccccc3C2)nc1,-105.6*,i,?,i,?
COc1ccc(NC(=O)CN(c2ccc([N+](=O)[O-])cc2)S(=O)(=O)c2ccccc2)cc1,13.0,16.4µM*,?,i,-28.9%
Cc1ccc(C)c(NC(=S)NNc2ccc(F)cc2F)c1,-100.3*,i,25.9µM*,i,25.9µM*
CCSc1nc2n(n1)C(c1ccc(C(=O)O)cc1)C(C(=O)Nc1ccccc1C)=C(C)N2 (stereo not given),/,?,/,i,/
Clc1ccccc1N1CCN(Cc2c[nH]c3ccccc23)CC1,-80.6*,?,18.4µM*,?,?
COc1ccc(-n2c(SCc3nnc(-c4ccccc4)o3)nnc2-c2ccccc2)cc1,-20.5,2.31µM*,-17.1%,i,-12.6%
CC1=[N+](C)c2c(ccc3cccnc23)C1(C)C,-112.4*,?,?,10.3µM*,?
CCO[C@H]1OC(C(=O)Nc2ccccc2)=C[C@@H](C)[C@@H]1CCCO,4.3,i,5.2%,i,8.1%
CCN(CC)c1ccc(C(=O)NNC(=O)CNC(=O)c2cccs2)cc1,-7.7,?,-4.2%,i,0.2%
CCc1nc2c(OCCC3CCCCC3)cccn2c1N(C)C(=O)c1ccc(OC)cc1,-56.5*,?,?,?,?
O=C(N/N=C/c1ccc(OC(F)F)cc1OC(F)F)NC1CCCCC1,-80.6*,?,-27.0%,i,-24.9%
O=C(Nc1ccc(Cl)cc1Cl)[C@@H]1CC=C[C@@H]2CCN(Cc3ccccc3)C(=O)[C@@H]21,/,?,/,i,/
CC(=O)Nc1ccc(S(=O)(=O)NC2(C(F)(F)F)C(=O)Nc3c2c(=O)[nH]c(=O)n3-c2ccc(C)c(C)c2)cc1 (stereo not given),/,i,/,i,/
CC1(C(=O)NS(=O)(=O)c2ccc(F)cc2F)CCN1C(=O)c1cccc(F)c1 (stereo not given),24.2,i,24.3%,i,?
CC(C)(C)C1CCc2c(sc(NC(=O)Cn3nnc(-c4ccccc4F)n3)c2C#N)C1 (stereo not given),/,?,/,i,/
CC(Sc1nnc(-c2ccc(OC(F)F)cc2)n1N)C(=O)NCC1CCCO1 (stereo not given),-4.5,i,13.9%,?,2.3%
CCN(CC)c1ccc(/C=N/NC(=O)Cc2nnc(NC(=O)Nc3ccccc3)s2)cc1,14.3,i,14.6µM*,i,20.6µM*
